# High-throughput results as filed in PubChem.
# hcDAF12 agonist: activators of H. contortus DAF-12 nuclear receptor; HEK293 hcDAF-12 lit1-tk-luc reporter, luminescence; 0% DMSO, 100% Δ7-dafachronic acid; activation, % at 6.8 µM; actives 1.4% (n = 370,000); AID 652067;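 active = activation above the mean of all tested compounds plus 3 SD, cut at about 5.5% in these data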
# ssDAF12 agonist: activates DAF-12 receptor from parasite S. stercoralis; AID 652126; HEK293 ssDAF-12/GRIP1 lit1-tk-luc reporter, luminescence; % of 3 µM dafachronic acid response; activation, % at 6.8 µM; actives 1% (n = 370,000);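 active = activation above the mean over all tested compounds plus 3 SD, cut at about 0.9% in these data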
# AHR act: human AHR activation; AHR-responsive luciferase reporter cells, luminescence; AID 2796; P35869; actives 2.5% (n = 320,000); activation, % at 5 µM; in the data active = activation above about 47%
# DAX1 inh-1: inhibits human nuclear receptor DAX1 | HEK293 Gal4-DAX1 luciferase reporter, luminescence | inhibition, % at 6.75 µM | actives 0.99% (n = 340,000) | AID 504766;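 active = inhibition above the mean over all tested compounds plus 3 SD, cut at about 4.2% in these data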;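 also: inhibition shows as a rise in luminescence from relieved DAX1 repression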
# hgDAF-12 ag: activates the H. glycines DAF-12 receptor ligand-binding domain. actives 1.8% (n = 370,000). activation, % at 6.8 µM. AID 687014. HEK293 GAL4-hgDAF12 UAS-luciferase reporter, agonist luminescence; normalized to butyrate control;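 active = activation above a cutoff set at the mean of all screened compounds plus 3 SD, cut at about 10% in these data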
# DAX1 inh-2: blocks DAX1 repression of SF-1 activated StAR promoter | HEK293T StAR-luciferase reporter, SF-1/DAX-1 repression relief | inhibition, % at 6.8 µM | actives 1.1% (n = 370,000);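 active = inhibition above the mean over all tested compounds plus 3 SD, cut at about 3.6% in these data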;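 also: higher inhibition means more luminescence from relief of DAX-1 repression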
# A number is an active result; n = inactive; x = no result shown. Sampled rows, rich in hits. Any-hit rate of the full collection: about 5.7%.
SMILES,hcDAF12 agonist,ssDAF12 agonist,AHR act,DAX1 inh-1,hgDAF-12 ag,DAX1 inh-2
CCOc1ccccc1NC(=O)C1C2CCC(O2)C1C(=O)O (configuration not stated),n,n,n,n,n,n
CC(=O)Nc1sc(N/N=C\c2ccccc2)nc1-c1cccs1,6.2,1.7,n,n,n,n
Nc1nc2c(s1)CCc1ccccc1-2,n,n,n,n,n,n
O=C(N/N=C/c1c(Cl)cccc1Cl)c1n[nH]c2c1CCCC2,n,n,n,n,n,n
O=C(Nc1cc([N+](=O)[O-])ccc1C(=O)Nc1cccnc1)c1ccccc1,n,n,66,n,n,n
O=C(N/N=C/CCc1ccccc1)c1ccccc1,n,n,n,n,10.8,n
CCOc1ccc(N(C(C)=O)C2C=CS(=O)(=O)C2)cc1 (configuration not stated),n,n,n,5.3,n,n
COC(=O)CNC(=O)c1cc(OC)cc(OC)c1,n,n,n,n,n,3.8
CC(c1ccco1)N(C(=O)C12CC3(C)CC(C)(CC(C)(C3)C1)C2)c1ccccn1 (configuration not stated),n,n,n,5.4,n,n
COc1ccc2c(c1OC)C(=O)OC2Nc1nc(-c2cc3cc(Br)ccc3oc2=O)cs1 (configuration not stated),n,n,n,4.8,10.6,n
FC(F)(F)c1cccc(NC(=S)NCc2ccccn2)c1,n,n,n,n,n,n
c1ccc(-c2csc3ncn4nnnc4c23)cc1,n,1.0,n,n,n,n
O=C(N/N=C\c1c(O)ccc2ccccc12)c1cncc(Br)c1,n,n,67.5,n,n,n
Cn1nccc1-c1ccc(C(=O)NCc2ccco2)c2occc12,n,n,x,x,13,n
Cc1[nH]c(=O)nc(SCc2ccc(Cl)c(Cl)c2)c1C#N,n,n,n,n,n,n
Cc1ccc(NC(=O)OC[C@@H]2CSCCS(=O)(=O)N2)cc1,n,n,x,x,n,n
CCOC(=O)C1CCC(CN(Cc2ccccc2)S(=O)(=O)c2ccc([N+](=O)[O-])cc2)CC1 (configuration not stated),n,n,n,n,n,n
OCc1ccccc1O[C@@H]1O[C@H](CO)[C@@H](O)[C@H](O)[C@H]1O,n,n,n,n,n,n
CCCN(CC(=O)Nc1ccccc1C)C(=O)c1ccc(Cl)c(S(=O)(=O)N2CCCC2)c1,n,n,n,5.3,n,n
CC(C)n1nnnc1C1c2ccccc2C(=O)N1CCOc1ccccc1 (configuration not stated),n,n,x,x,13,n
CC(=O)c1ccc(NC(=O)/C(=C\c2ccco2)NC(=O)c2ccco2)cc1,n,n,n,n,n,n
CC(C)c1ccc(CN2CCC(n3nccc3NC(=O)C3CCCC3)CC2)cc1,n,n,x,n,n,n
NC(=S)N/N=C/c1ccc(-c2ccc(SC(F)F)cc2)o1,n,n,53,n,n,n
CC(C)Cc1nnc(NC(=O)CCC(=O)Nc2ccccc2)s1,n,n,n,n,n,3.6
COc1cccc(C(=O)OCC(=O)c2c[nH]c3ccccc23)c1OC,n,n,n,n,n,n
SMILES,hcDAF12 agonist,ssDAF12 agonist,AHR act,DAX1 inh-1,hgDAF-12 ag,DAX1 inh-2
Cc1cc(C)c(-c2cc(NC(=O)COC(=O)c3ccc(NC(=O)CC#N)cc3)n(-c3ccccc3)n2)cc1C,n,n,n,n,n,n
COc1ccc(CNC(=O)c2cnn3c(C(F)F)cc(C)nc23)cc1OC,n,n,52,n,n,n
C=CC(=O)Nc1sc2c(c1C(N)=O)CCCC2,n,n,n,n,n,n
CCOC(=O)c1cc(-c2ccccc2)sc1NC(=S)Nc1cccc(C)n1,n,n,n,n,n,n
COc1ccc(-c2csc3ncn(CC(=O)N4CCOCC4)c(=O)c23)cc1,n,n,n,n,n,n
COc1cccc(/C=N/Nc2ncnc3scc(-c4ccccc4)c23)c1OC,n,n,52.6,n,n,n
O=C(CCCNc1ccccc1)N/N=C/c1cccs1,n,n,n,n,n,n
O=C(Cn1c(=O)[nH]c2ccsc2c1=O)NC1CCCCCC1,n,n,n,7.3,n,n
CC(C)CNS(=O)(=O)/C=C/c1ccccc1CNC(=O)OC(C)(C)C,n,n,x,x,n,n
CCOCCCn1c(SCC(=O)NCc2ccc3c(c2)OCO3)nc2ccccc2c1=O,n,n,70,n,n,n
Cc1cc(C)nc(Nc2nc3ccccc3o2)n1,n,n,n,n,n,n
O=C(N/N=C/c1cccs1)c1cc(-c2cccc3ccccc23)n[nH]1,n,n,48.1,n,10.5,n
C/C(=N\Nc1ccc(Cl)cc1)c1ccccn1,n,n,68,n,n,n
CC(=O)c1ccccc1OCCOc1ncnc2sccc12,n,n,n,n,11,n
COc1cc2c(cc1NC(=O)C(C)N1CCN(S(=O)(=O)c3ccc(C)c(C)c3)CC1)oc1ccccc12 (configuration not stated),n,n,59.1,n,n,n
Nc1nc(NCCOCCO)nc(N2CCCCCC2)c1[N+](=O)[O-],n,n,x,n,n,n
Oc1ccc2ccccc2c1CNc1ccccc1,n,1.7,x,n,n,n
CC(C)=CCC/C(C)=C/COc1ccc2ccc(=O)oc2c1,n,n,n,n,n,n
CCOC(=O)c1[nH]c2ccccc2c1NC(=S)Nc1cccc(C)c1,5.8,n,72.4,n,n,n
CCCC(=O)OCC(=O)Nc1cc(C(C)(C)C)nn1-c1ccccc1,n,n,n,n,n,n
Cc1cc2nc(-c3ccccc3)c(Cc3ccsc3)n2c(C)c1Br,n,2.0,x,x,n,n
CCOC(=O)c1cc(-c2ccc(OC)cc2)n[nH]1,n,n,n,n,n,n
Cn1ccsc1=NC(=O)c1ccccc1F,n,n,n,n,n,n
COC(=O)c1ccc(/C=C/c2ccc3cccc(OC)c3n2)cc1,n,n,n,n,n,n
O=C(N=Nc1c(O)[nH]c2ccccc12)c1cccc(S(=O)(=O)N2CCCCC2)c1,n,n,n,n,n,n
COc1ccc(NC(=O)Nc2ccc3c(c2)C(=O)N([C@H](C)CO)C[C@H](C)[C@@H](CN(C)C(=O)Nc2c(C)noc2C)O3)cc1,n,n,n,n,n,n
COc1ccc(C)cc1N(C(=O)COc1ccccc1)c1nc2ccccc2s1,6.2,n,n,n,n,n
Cc1cc2nc(-c3ccc(Cl)cc3)c(Cc3cccc(Cl)c3)n2c(C)c1Br,n,1.1,x,x,n,n
CCCOC(=O)c1cccc(NC(=O)C(C)(C)C)c1,n,n,n,n,n,n
CCC(Sc1nc2ccccc2c(=O)n1CC1CCCO1)C(=O)NCc1cccnc1 (configuration not stated),n,n,n,n,n,n
